Common to all, as to details: concentration: 10 µM; 24 h
In assay [1] the test system is HCC1569. The experiment in a line: cell number relative to DMSO (% of DMSO); higher = more cells (less growth inhibition / toxicity). Summed up: (§1)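 Cell number or H1.0 nuclear intensity appears as percent of the plate control, based on the median of replicates. Measurements came from HCC1569 and TDF cells exposed in triplicate to compounds at 10 µM for 24 h at 37 °C, then imaged in six fields per well at ×10. Positional effects were smoothed out of HCC1569 values.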

Assay [2] deals with TDF. Described as above. Summed up: as §1
Assay [3] concerns TDF. The assay can be described thus: H1.0 immunofluorescence intensity relative to DMSO (% of DMSO); higher = stronger H1.0 induction, active = 120 or more. Summed up: as §1
Assay [4] relates to HCC1569. The experiment in a line: H1.0 immunofluorescence intensity relative to DMSO (% of DMSO); higher = stronger H1.0 induction, active = 140 or more. Summed up:
as §1
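For H1.0 immunofluorescence intensity relative to DMSO in this document: TDF is a line of transformed human dermal fibroblasts of mesenchymal origin.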
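For cell number relative to DMSO in this document: TDF denotes transformed human dermal fibroblasts of mesenchymal origin.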

In the case of `Cc1cccc(C=Cc2ccccc2)n1`, the cell number with HCC1569 [1] was 101; with TDF [2] it was 104. The H1.0 immunofluorescence intensity with TDF [3] is 96.7 (inactive); in the assay on HCC1569 [4] it was 100 (inactive).
The matching figures for `COC(C(=O)C(O)C(C)O)C1Cc2cc3cc(OC4CC(OC5CC(O)C(O)C(C)O5)C(O)C(C)O4)c(C)c(O)c3c(O)c2C(=O)C1OC1CC(OC2CC(OC3CC(C)(O)C(O)C(C)O3)C(O)C(C)O2)C(O)C(C)O1` (stereo unspecified) [Plicamycin]: 60.8, 36, 103 (inactive) and 126 (inactive).
Consider `O=C(Oc1cc(S(=O)(=O)c2ccccc2)ccc1[N+](=O)[O-])c1ccc(Cl)cc1` [2-nitro-5-(phenylsulfonyl)phenyl 4-chlorobenzoate], for which the cell number in the assay on HCC1569 [1] was 99.5; in the assay on TDF [2], 87.8. Further, the H1.0 immunofluorescence intensity in the assay on TDF [3] is 96.7 (inactive); in the assay on HCC1569 [4], 111 (inactive).
For the molecule `CC(C=CC1=C(C)CCCC1(C)C)=CC=CC(C)=CC(=O)Nc1ccc(O)cc1` [Fenretinide], the figures for the cell number with HCC1569 [1] and in the assay on TDF [2] were 51.1 and 106, respectively. Besides, the H1.0 immunofluorescence intensity is 97.8 (inactive) in the assay with TDF [3] and 181 (active) in the assay on HCC1569 [4].
The matching figures for `c1ccc(-c2ccccn2)nc1` [2,2'-Bipyridyl]: 107, 95, 104 (inactive) and 102 (inactive).
Regarding `COc1ccc2[nH]c(S(=O)Cc3ncc(C)c(OC)c3C)nc2n1` (stereo unspecified) [Tenatoprazole], the cell number is 103 in the assay on HCC1569 [1] and 104 with TDF [2]. Moreover, the H1.0 immunofluorescence intensity in the assay on TDF [3] was 106 (inactive); with HCC1569 [4], 100 (inactive).
As to `COc1cc2ncnc(Nc3ccc(O)c(Br)c3)c2cc1OC` [JAK3 Inhibitor II], the cell number worked out at 88.7 with HCC1569 [1] and 115 with TDF [2]. The H1.0 immunofluorescence intensity in the assay with TDF [3] is 83.8 (inactive); in the assay with HCC1569 [4], 127 (inactive).
For the molecule `CN(C)CCOC(c1ccccc1)c1ccccc1.Cl` [Diphenhydramine hydrochloride], the figures for the cell number with HCC1569 [1] and in the assay on TDF [2] were 100 and 105, respectively. Also, the values for the H1.0 immunofluorescence intensity with TDF [3] and in the assay on HCC1569 [4] were 88.7 (inactive) and 97 (inactive), respectively.
Regarding `CCC12CCCN3CCc4c(n(c5ccccc45)C(O)(C(=O)OC)C1)C32` (stereo unspecified) [Vincamine], the figures for the cell number with HCC1569 [1] and in the assay with TDF [2] were 101 and 95.8, respectively. Also, the H1.0 immunofluorescence intensity is 102 (inactive) in the assay with TDF [3] and 86.2 (inactive) with HCC1569 [4].

(Values after the supplement of paper PMC7156485.)
